# Source: PubChem BioAssay AID449728 (The Scripps Research Institute Molecular Screening Center, 2010)
# Several values for one entry are separate records, joined by “and”; a condition that tells them apart may be missing. Identical values can stand only once. Hit rate of the full screen: of about 330,000 compounds, about 900 (0.27%) were called active.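 The calls were made as follows: active = inhibition above the campaign's mean inhibition across all tested compounds plus 3 SD (cut at about 9.9% in these data); inactive = the rest.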 The entries come from a sample that favours actives as a whole. More than one record can exist for a structure, and the calls need not agree.
# Assay: bacterial viability reduction in E. coli – absorbance, OD600, counter-screen for AddAB inhibitor project, primary screen (AID 449728);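 also: uninfected addAB+ strain grown without phage in ampicillin broth; 0% = DMSO wells and 100% = ciprofloxacin 0.95 µg/ml wells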
# Details: E. coli V3065 growth, 18 h, at 11.9 µM, stronger effect = higher value
row,SMILES,inhibition
1,COC(=O)N/N=C/c1cn(CCCOc2ccc(C)cc2)c2ccccc12,-2.32% (inactive)
2,Cc1[nH]nc(SCC(=O)NCC(C)C)c1[N+](=O)[O-],-0.08% (inactive)
3,C=CCNC(=O)c1csc(-c2ccccc2)n1,-0.67% (inactive)
4,C=CCN(Cc1nc(-c2cc(OC)c3c(c2)OCO3)oc1C)C1CCS(=O)(=O)C1 (stereo unspecified),-0.09% (inactive)
5,C[N+]1(CCNC(=O)/C=N/O)CCCCC1,-1.11% (inactive)
6,Cc1cn(C2C=CC(CO)O2)c(=O)[nH]c1=O (stereo unspecified),8.77% (inactive)
7,O=C(CN1C(=O)COc2ccc(Cl)cc21)N1CCOCC1,1.26% (inactive)
8,CCOCCCn1c(NN)nc2ccccc2c1=O,2.87% (inactive)
9,COc1ccc(C)cc1N(CC(=O)NC(C)c1ccccc1)S(C)(=O)=O (stereo unspecified),0.84% (inactive)
10,COC(=O)c1ccc(COC(=O)c2cnccn2)cc1,-0.61% (inactive)
11,CONC(=O)c1cc(OCC(F)(F)F)ccc1OCC(F)(F)F,-0.41% (inactive)
12,O=C(CSc1ccc(-c2ccccc2)nn1)NCC1CCCO1 (stereo unspecified),0.59% (inactive)
13,Cc1occc1C(=O)NC1CCCN(Cc2ccc(CC(C)C)cc2)C1 (stereo unspecified),-0.68% (inactive)
14,COc1ccc2oc(=N)c(C(=O)Nc3ccc(Br)cc3)cc2c1,-1.46% (inactive)
15,COc1ccc(OCc2nnc3n2N=C(c2ccccc2)C(CC(=O)O)S3)cc1 (stereo unspecified),-0.43% (inactive)
16,CC(C)(C)OC(=O)C1=C(CO)CS[C@@H]2[C@H](NC(=O)Cc3ccccc3)C(=O)N12,1.43% (inactive)
17,CC1CN(C(=S)Nc2ccccc2F)CC(C)O1 (stereo unspecified),0.45% (inactive)
18,O=C(NC(=S)Nc1ncccn1)c1ccccc1Br,0.5% (inactive)
19,O=C(Nc1cccc2c1N(C(=O)c1ccco1)CCC2)c1ccco1,0.81% (inactive)
20,CCOC(=O)c1ccc(NC(=O)Cn2cnc3cc(C)c(C)cc32)cc1,16.7% (active)
21,CCOc1ccc(/C=C/C(=O)OCC(=O)c2ccccc2OC)cc1OC,2.19% (inactive)
22,CC(=O)NC(=S)Nc1ccc(NC(=S)NC(=O)c2ccc([N+](=O)[O-])cc2)cc1,-0.16% (inactive)
23,O=C1CN(C(=O)COC(=O)c2cnc(Cl)c(Cl)c2)c2ccccc2N1,1.7% (inactive)

row,SMILES,inhibition
1,C/C(N)=C(/C#N)C(=O)COC(=O)C1CCN(C(=O)c2ccc(Cl)cc2)CC1,-2.66% (inactive)
2,OCc1ccc(-c2ccccc2)c(-c2ccccc2)c1,-4.27% (inactive)
3,CC(C)CC(=O)NC(=S)NNC(=O)c1cccc([N+](=O)[O-])c1,-7.21% (inactive)
4,CC(C)(C)NC(=O)COC(=O)c1cc(Cl)ccc1[N+](=O)[O-],16% (active)
5,COC(=O)c1sc(SC)c(S(=O)(=O)C(C)C)c1N/N=C(\C#N)S(=O)(=O)c1ccccn1,-1.95% (inactive)
6,C/C(=C/C(=O)N1CCN(C)CC1)C(=O)O,0.17% (inactive)
7,Cc1ccc(-n2c(C)nnc2SCC(=O)NC2CC2)cc1,0.84% (inactive)
8,O=C(CNCCO)NC12CC3CC(CC(C3)C1)C2,-2.56% (inactive)
9,O=[N+]([O-])c1ccc(N=Cc2c(O)ccc3ccccc23)cc1,25% (active)
10,CCN1/C(=C\c2ccc3ccccc3[n+]2CC)Sc2cc(C)ccc21,15% (active)
11,CSCCC(NS(=O)(=O)/C=C/c1ccccc1)C(=O)N1CCC(C)CC1 (stereo unspecified),-0.42% (inactive)
12,NNC(=O)c1ccc(COCC(F)(F)C(F)F)cc1,3.04% (inactive)
13,CSc1cc(C)[nH]c(=O)n1,-2.18% (inactive)
14,O=C1c2ccccc2NC(c2ccc(-c3cccc(Cl)c3)o2)N1O (stereo unspecified),19.2% (active)
15,CC(=O)OCCOCn1cnn2c(=O)c(Br)c(C)nc12,-2.04% (inactive)
16,O=C(Nc1ccccc1F)C1C2C=CC3(O2)C1C(=O)N(c1cccnc1)C3C(=O)NC1CCCCC1 (stereo unspecified),-0.09% (inactive)
17,COc1cc(C(=O)NC(=S)NCc2ccco2)cc(OC)c1OC,14.7% (active)
18,Cc1cccc(NC(=O)Cn2cc(C(=O)c3ccco3)c3ccccc32)c1,16.6% (active)
19,CCN(CC)c1ccc(NC(=O)CN2CCN(c3ccccn3)CC2)cc1,10.5% (active)
20,CC[C@H](C)[C@@H](C(=O)N1CCNCC1)n1cc([C@@H](N)Cc2ccc(O)cc2)nn1,-1.2% (inactive)
21,CC(=O)Oc1ccccc1C(=O)Nc1ncc([N+](=O)[O-])s1,11.2% (active)
22,CCn1c(=O)cc(SCC(=O)NCc2ccc3c(c2)OCO3)c2ccccc21,-0.5% (inactive)
23,COc1ccc(S(=O)(=O)N2CCOCC2)cc1NC(=O)CSc1ncnc2ccccc12,-2.21% (inactive)

row,SMILES,inhibition
1,COc1ccc(CCNC(=O)/C(C#N)=C2\N=C(NC(=O)c3cccs3)c3ccccc32)cc1,-0.34% (inactive)
2,CC(=O)Nc1ccc(S(=O)(=O)N(CCc2ccccc2)CC(=O)N/N=C/c2ccc(C(=O)O)cc2)cc1,2.71% (inactive)
3,O=C(NCc1ccccn1)Nc1ccc(Cl)cc1,-3.41% (inactive)
4,Cn1ccc(=Nc2ccc(NC(=O)c3ccc(N=c4ccn(C)c5ccc([N+](=O)[O-])cc45)cc3)cc2)cc1,103% (active)
5,CCOc1ccccc1NC(=S)N1CCN(c2cccc(C)c2C)CC1,0.08% (inactive)
6,CCCCC(=O)Nc1nnc(S(=O)(=O)N(C)Cc2ccco2)s1,1.69% (inactive)
7,CN(C)[C@@H]1C(=O)C(C(N)=O)=C(O)[C@@]2(O)C(=O)C3=C(O)c4c(O)ccc(Cl)c4[C@@H](O)[C@H]3C[C@@H]12,102% (active)
8,CCC1(C)Cc2c(sc3[nH]c(=S)n(Cc4ccccc4)c(=O)c23)CO1 (stereo unspecified),-1.73% (inactive)
9,O=C(O)C(c1ccccc1)N1C(=O)/C(=C\c2ccc(-c3cccc(Cl)c3)o2)SC1=S (stereo unspecified),-3.78% (inactive)
10,COC(=O)c1oc2ccc(Br)cc2c1NC(C)=O,1.03% (inactive)
11,O=C(O)CSc1nccc2ccccc12,-0.18% (inactive)
12,O=C(NCC1CCCO1)C(C(=O)c1ccccc1)n1cc(Cl)ccc1=O (stereo unspecified),96.6% (active)
13,CC(=O)N(O)CCCCCNC(=O)CCC(=O)N(O)CCCCCNC(=O)CCC(=O)N(O)CCCCCNC(=O)CCC(=O)O,25.5% (active)
14,COc1cc(OC)c2c(c1)OC(=O)CC2c1cc(OC)c(OC)c(OC)c1 (stereo unspecified),2.5% (inactive)
15,NC(=O)NCCCC(=O)O,-0.17% (inactive)
16,Cc1nc2ccccc2nc(=O)c1NNc1ccc([N+](=O)[O-])cc1,-0.37% (inactive)
17,Cc1nn2c3cc(N4CCOCC4)ccc3nc2c2ccccc12,0.55% (inactive)
18,COc1cccc(-c2sc3ccc(OC)cc3c2-c2ccc(OCCN3CCCCC3)cc2)c1,-0.53% (inactive)
19,COc1ccc(NC(=O)CCn2ccnc2)c(OC)c1,-1.17% (inactive)
20,O=C(Nc1ccc2nc3n(c(=O)c2c1)CCCC3)c1ccc(Cl)nc1,-2.17% (inactive)
21,O=C(Nc1ccc(Br)cn1)c1ccc([N+](=O)[O-])cc1Cl,2.77% (inactive)
22,O=C(CC1SC(N2CCCC2)=NC1=O)Nc1ccc(C(=O)NCCc2ccc(F)cc2)cc1 (stereo unspecified),-1.3% (inactive)
23,COCCNS(=O)(=O)c1cc(Br)ccc1OC,-1.08% (inactive)

row,SMILES,inhibition
1,COCCCNC(=O)C1CCC(CNS(=O)(=O)c2ccc(OC)cc2)CC1 (stereo unspecified),-1.01% (inactive)
2,O=C1c2ccccc2C(=O)C1c1ccccc1F,1.08% (inactive)
3,CO/N=C(\C(=O)N[C@@H]1C(=O)N2C(C(=O)O)=C(COC(C)=O)CS[C@H]12)c1csc(N)n1 (stereo in doubt),98.5% (active) and 97.8% (active) and -0.69% (inactive)
4,CCCCCOc1ccc(CSC2=NCCN2)cc1[N+](=O)[O-],0.17% (inactive)
5,CC(C)(C)NC(=O)COC(=O)c1cc(Br)ccc1Cl,-0.09% (inactive)
6,CN1CCN(c2cc3c(cc2F)c(=O)c(C(=O)O)cn3CCF)CC1,100% (active)
7,CCn1cc(/C=C2/SC(=S)NC2=O)c(C)n1,0% (inactive)
8,CCOc1cccc(/C=N/NC(=S)NCCN2CCOCC2)c1O,0.34% (inactive)
9,O=C(NCc1cccs1)c1ccc2c(c1)ncn2C1CCCC1,-2.5% (inactive)
10,Cc1ccc(NC(=O)CCCNC(=O)c2ccc(Cl)cc2)cc1S(=O)(=O)N1CCOCC1,-1.94% (inactive)
11,Nc1nonc1-n1nnc(C(=O)N/N=C/c2cc(Br)ccc2O)c1CSC1=NCCS1,12.6% (active)
12,COc1cc(OC)cc(-c2c(C#Cc3ccsc3)c3cc(-c4ccc(SC)cc4)ccc3n2C)c1,0.52% (inactive)
13,O=C1CN(C(=O)COC(=O)C2CC(=O)N(Cc3ccco3)C2)c2ccccc2N1 (stereo unspecified),-0.37% (inactive)
14,CCCCCCn1cc(C(=O)O)c(=O)c2cc(F)c(N3CCCCC3)cc21,1.34% (inactive)
15,O=C(NNC(=O)C1CCCC1)c1ccc(F)cc1,-1.97% (inactive)
16,Cc1nnc(N/N=C/C2CC=CCC2)[nH]c1=O (stereo unspecified),-0.18% (inactive)
17,O=C(NCC#CCSc1nnc(-c2cccc3ccccc23)o1)c1cccs1,10.2% (active)
18,Oc1c(Cl)cc(Cl)c(Cl)c1Cc1c(O)c(Cl)cc(Cl)c1Cl,12.2% (active)
19,Cc1ccc(/C=C/C(=O)Nc2ccc([N+](=O)[O-])c(NC(=O)/C=C/c3ccc(C)o3)c2)o1,-5.13% (inactive)
20,Brc1ccc(/C=N/N2CCN(C3c4ccccc4-c4ccccc43)CC2)s1,0.91% (inactive)
21,O=C(Nc1cccc(O)c1)c1ccc(C(=O)c2ccccc2)o1,0.43% (inactive)
22,CC(C)(C)N(Cc1ccccc1)C(=O)COC(=O)CCc1c[nH]c2ccccc12,-1.13% (inactive)
